# Source: PubChem (ICCB-Longwood Screening Facility, Harvard Medical School)
# Ba CapD inh – Bacillus anthracis CapD inhibitors, primary screen, biochemical, fluorescence intensity. CapD gamma-glutamyltranspeptidase (Bacillus anthracis Ames Ancestor). purified CapD enzyme, fluorescence intensity read-out; stronger effect = lower value. z-score (concentration not given with the values). 140,000 compounds, 0.23% hits. AID 492967, 2010; in the data active = z-score mostly below about -2.9, no sharp cut-off; inactive = mostly above about -1.9
# Numbers without * were called inactive. The sample as a whole holds a higher share of hits than the screen did.
SMILES,Ba CapD inh
COC(=O)c1ccc(N2CCc3ccccc32)s1,20.9
Cc1ccccc1C(=O)Nc1c(C(=O)N2CCOCC2)oc2ccccc12,-1.4
CCn1cnc2sc(C(=O)N3CCN(Cc4ccccc4)CC3)c(C)c2c1=O,0.13
Cc1ccc(OCC(=O)O)c(C)c1,-0.085
Cc1nnc(C)n1/N=C/C=C\c1ccco1,-4.41*
N#CCCO/N=C/c1ccco1,-1.61
Cc1cc(NC(=S)N(C)C)ccc1Br,-0.8
N#CC(c1ccc(Cl)cc1Cl)c1ncc(C(F)(F)F)cc1Cl (centres undefined),-0.85
N#CC(=C1CCCCC1)c1nc2ccccc2s1,0.07
COc1ccc(OC)c(/C=N\NC(=O)C2C(=O)NCC2c2ccccc2)c1 (centres undefined),57.3
Cc1ccc(COn2c(-c3ccc(Cl)cc3)nc3ccc(Cl)cc32)cc1,-0.245
O=c1[nH]c2c(s1)C(c1ccccc1)C1C3CCC(C3)C1S2 (centres undefined),-0.125
COc1cc(NS(=O)(=O)c2ccc3c(c2)CCN3C(=O)CCC(=O)O)c(C(=O)O)cc1OC,-4.28*
S=C(NC1CCCCCCCCCCC1)NC1CC2C=CC1C2 (centres undefined),-0.235
O=C(O)c1ccc(Nc2nccc(Nc3ccccc3C(=O)O)n2)cc1,13.3
CCOc1ccc(C2C(N3C(=O)c4ccc([N+](=O)[O-])cc4C3=O)C(=O)N2c2ccc(OCC)cc2)cc1 (centres undefined),-0.335
COC(=O)CNC(=O)c1ccccc1,0.05
CN(C)c1ccc(/C=C2/SC(=S)N(CCCCC(C(=O)O)N3C(=O)/C(=C\c4ccc(N(C)C)cc4)SC3=S)C2=O)cc1 (centres undefined),-0.56
CCc1ccc(N2C(=O)c3sc4nnc(C)c(=O)n4c3C2=O)cc1,-2.12*
COc1ccc(C2CCCCC2)cc1,0.46
Cc1ccc(C)n1-c1cc(Cl)ccc1C(=O)O,-5.49*
CN1C(=O)/C(=C\C(=O)c2cccs2)c2ccccc21,-0.22
Clc1ccc(C2Nc3ccccc3O2)cc1Cl (centres undefined),0.285
COc1ccccc1CNS(=O)(=O)c1ccc(F)c(C(=O)Nc2ccc(Cl)cc2C(F)(F)F)c1,0.535
Cn1cccc1/C=C1\SC(=S)NC1=O,-4.31*
SMILES,Ba CapD inh
O=C(c1ccc(Br)cc1)C1Oc2ccccc2C2CC(c3ccccc3)=NN12 (centres undefined),-0.01
COC(=O)c1sccc1N=CC1=C(O)C(c2ccccc2)CCC1=O (centres undefined),0.035
N#CC1=C(N)SC(c2cccs2)C(C#N)=C1N (centres undefined),-5.11*
CSC(SC)=C(C#N)c1nc2ccccc2s1,-0.64
Cc1ccc(/C=C2\N=C(c3ccccc3)OC2=O)o1,-2.71
Oc1oc(-c2ccccc2)nc1/C=C1\C=Nc2ccccc21,-2.58
CC1=NN(c2ccccc2)C(=O)C1,-0.89
O=C(c1cccs1)C1CCCCC1,0.03
COc1cc(OC)nc(C(c2ccccc2)c2ccccc2)n1,-0.315
COc1ccc(-n2nc(C(=O)N(C)Cc3ccccc3)c3c4ccccc4n(C)c3c2=O)cc1,0.72
O=C(O)CC(C(=O)O)N1C(=O)/C(=C/c2ccc(Cl)cc2)SC1=S (centres undefined),-1.01
CC(=O)Nc1ccc(-n2c(C)ccc2C)c(C(=O)O)c1,-4.82*
Cc1cccc(NC(=O)c2c(NC(=O)c3cccnc3)sc3c2CCCCC3)c1,-1.72
O=C(Nc1ccc(CSc2ccc(Cl)cc2)cc1)c1c(F)cccc1F,-0.635
CCCN1C(=O)/C(=C/c2ccc(-c3ccc(Br)cc3)o2)NC1=S,-0.41
COC(=O)C(=C/C=C/N1CCCCC1)C(=O)OC,-4.79*
COc1ccc(SCCC(=O)NCc2ccncc2)cc1,-2.09*
Cc1ccc(/C=C2\N=C(c3ccc(C4=N/C(=C\c5ccc(C)o5)C(=O)O4)cc3)OC2=O)o1,-0.435
COc1cc(OC)cc(C2SC(N)=C(C#N)C(N)=C2C#N)c1 (centres undefined),-0.59
S=c1c2c(nc3nc[nH]n13)CCC2,-5.7*
Cc1ccc(C(=O)OCCOc2ccccc2F)cc1,-1.04
COC(=O)CN1Cc2ccccc2C1=O,-0.17
O=C(CCS(=O)(=O)c1cccs1)NC1CCCc2ccccc21 (centres undefined),0.305
CCOC(=O)C1=C(C)NC2=C(C(=O)C(C(=O)OC)C(C)C2)C1c1ccccc1 (centres undefined),-0.425
CC1(C)OC(=O)C(=Cc2cccs2)C(=O)O1,-0.63
SMILES,Ba CapD inh
CC1=CC(C)C(C2OC(C)CC(C)(C)O2)C(C)C1 (centres undefined),0.11
CC1CCCN(C(=O)Cc2cccs2)C1 (centres undefined),-0.8
Cc1ccc(COC(=O)NCCc2c[nH]c3ccc(O)cc23)cc1,0.23
CCC(C)(C)c1ccc(S(=O)(=O)NC(COC)C(O)c2ccccc2)cc1 (centres undefined),-0.725
Cc1csc2nc(CSc3ccccc3)cc(=O)n12,1.02
CCN1C(=O)/C(=C\c2ccco2)C(C(=O)OC)=C1C,-0.87
CN(C)/N=C/c1ccc([N+](=O)[O-])o1,-4.4*
COc1ccccc1N1C(=O)NC(=O)/C(=C\c2cc(OC)c(O)c(OC)c2)C1=O,-1.6
CCS(=O)(=O)C1=NSC2=NC(=O)/C(=C\c3ccco3)C(=N)N21,-3.41
Cc1ncc([N+](=O)[O-])n1CCNC(=O)OCc1ccc(-c2ccccc2)cc1,-0.385
N#CC(C#N)=C(N)/C(C#N)=C/c1c[nH]c2ccccc12,-3.04*
COc1ccc(C2=NN(C(=O)CCCC(=O)O)C(c3ccc(C)cc3)C2)cc1OC (centres undefined),55.7
O=C(NC1CCCC1)c1cc(-c2ccc(O)cc2)on1,-1.07
Cc1[nH]nc2c1C(c1c(OC(=O)N3CCOCC3)ccc3ccccc13)C(C#N)=C(N)O2 (centres undefined),0.455
Cc1cccc(CCOC(=O)NCCNc2ccccc2)c1,0.085
Cc1ccc(C)n1-c1ccccc1C(=O)O,-1
CCCSC1=C(C#N)C(c2cc(Br)c(O)c(OC)c2)CC(=O)N1 (centres undefined),0.64
CC1=NN(c2ccc3c(S(=O)(=O)O)cc(S(=O)(=O)O)cc3c2)C(=O)C1,-6*
CC1=NN(c2ccc(C(=O)NCc3ccc(N(C)C)cc3)cc2)C(=O)C1,-1.06
O=C(Cc1ccccc1)c1cc(O)c(O)cc1O,-7.55*
CC(=O)N1CCN(c2ccc(NC(=O)COc3ccc4ccccc4c3)cc2)CC1,0.145
Cn1cc(NC(=O)N(Cc2ccco2)CC2CCCO2)c2ccccc2c1=O (centres undefined),32.9
Cc1nc(CSc2n[nH]c(=O)n2Cc2ccccc2)cs1,1.35
N#C/C(=C\Nc1ccc(Br)cc1)c1nc(-c2ccccc2)cs1,-0.325
CC1=NN(c2nc(-c3ccccc3)cs2)C(=O)/C1=C/c1cccs1,0.13
SMILES,Ba CapD inh
O=C(CCSc1ccccc1)NCc1cccnc1,-0.22
Cc1ccc(Cl)cc1N1CCN(C(=O)c2ccccc2CC(=O)O)CC1,1.53
CCOC(=O)C1=C(N)n2c(s/c(=C/c3ccco3)c2=O)=C(C(=O)OCC)C1c1ccco1 (centres undefined),-4.2*
Cc1ccc(S(=O)(=O)c2nc(Nc3nccs3)sc2Cl)cc1,-5.1*
O=S(=O)(NC1CCCc2ccccc21)c1cccs1 (centres undefined),-1.68*
C/C(=C\C(=O)c1ccc(C)o1)Nc1ccc(F)c(C)c1,-2.42
Cc1nn(CC(=O)NCc2ccc3c(c2)OCO3)c(=O)c2c1sc1ccccc12,0.405
COc1ccc(-c2ccc3c(n2)sc2c(O)cc(=O)[nH]c23)cc1,31.1
Cc1oc(-c2cccc(Cl)c2)nc1CS(=O)(=O)CC(=O)NCc1ccccc1,0.415
N=C1S/C(=C\c2ccc(-c3ccccc3F)o2)C(=O)N1c1nccs1,-1.15
CN1C(=O)/C(=C\c2ccccc2)Sc2ccc(C(=O)NCc3cccs3)cc21,-6.91*
